Reference: PubChem BioAssay AID1159580 (chemical genetic matrix, 2015)
Among all 5,500 compounds or so, about 2,000 (36%) were called active. Not shown: some 18% with an inconclusive outcome. Rule as the data show it: active = normalized growth mostly below about 0.91 (no sharp cut-off); inconclusive = no clear call, values can overlap the other calls; inactive = mostly above about 0.92. Some of the results follow.

Assay: chemical genetic growth profiling, strain panel (AID 1159580);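 also: tested at 20 µM; growth read once vehicle control cultures reached saturation at 30 °C; 1 = growth at the plate median or of vehicle wells; lower values mean less growth of the strain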
Conditions: S. cerevisiae deletion strains, growth OD

Measured: normalized growth

CN1CCC(=C2c3ccccc3C=Cc3ccccc32)CC1
inactive: locus YAL013W, strain DEP1, hits give low values 0.966 | locus YAL040C, strain CLN3, hits give low values 0.99 | locus YCL061C, strain MRC1 (second series), hits give low values 0.99 | locus YDR150W, strain NUM1, hits give low values 1 | locus YDR363W, strain ESC2, hits give low values 1 | locus YER002W, strain NOP16, hits give low values 0.995 | locus YGR078C, strain PAC10, hits give low values 1 | locus YGR229C, strain SMI1, hits give low values 0.959 | locus YHR030C, strain SLT2, hits give low values 0.965 | locus YHR079C, strain IRE1, hits give low values 0.967 | locus YJL095W, strain BCK1, hits give low values 0.968 | locus YJR066W, strain TOR1, hits give low values 0.942 | locus YLR113W, strain HOG1, hits give low values 0.942 | locus YMR307W, strain GAS1, hits give low values 1.01 | locus YNL175C, strain NOP13, hits give low values 0.986 | locus YNL183C, strain NPR1, hits give low values 0.914 | locus YNL197C, strain WHI3, hits give low values 1.01 | locus YNL224C, strain SQS1, hits give low values 0.995 | locus YNL322C, strain KRE1, hits give low values 0.993 | locus YOR083W, strain WHI5 (second series), hits give low values 1.01 | locus YOR231W, strain MKK1, hits give low values 0.965 | locus YPL055C, strain LGE1, hits give low values 0.973 | locus YPL256C, strain CLN2, hits give low values 0.932
